Values without a mark were called inactive. No rule for the calls is given here.
B1: d6r1_design_ppi_2_dldesign_0_cycle0_af2pred (protein)
chain: EEERRRAIEAAEGAVEAARKNLELFREAHPEATEEIARLEARVEEARREAERAREEGASVEEARRVLERARAVQAEITRALHRANLA
B2: d6r1_design_ppi_2_dldesign_0_cycle1_af2pred (protein)
chain: AEAKKKAIEDAEGAAEAAKKFLDLFKEAFPEAKETIAALQAKVEAAKKAAEKARKEGADVATAQAVLDQARAVQVDIINALNEATRS
B3: d6r1_design_ppi_3_dldesign_0_cycle0_af2pred (protein)
chain: EEELARAAEAARRQAEVAEALAEQAAAADPANQPLADEARRLAERARELAERGATVEEIREALLEVSRAAARAAAALNAAVAA
B4: d6r1_design_ppi_11_dldesign_0_cycle1_af2pred (protein)
chain: EMEKAQKELLEAANKAMTTLFKAAAAASAKGDNATAGQLVEAAGEVSKLAKEAVKKSPEAMKEAAKKLKEAAAAGAKLGAA
B5: d6r1_design_ppi_13_dldesign_0_cycle1_af2pred (protein)
chain: AAEAKAAEKAARAELAKLRAVAAANPVHGGEILLAVARAAAEVNRLIAKGLAGTPEEAKAAAEAAKAAVAKARAEAAALA
B6: d6r1_design_ppi_30_dldesign_0_cycle0_af2pred (protein)
chain: EKEEIIKKAKELKEQAEKVLAEDVSPLAKKVAEQAIKHAEKAIEAAKAGDLEEAKAHLSSAEAFVLGLTR
B7: d6r1_design_ppi_51_dldesign_0_cycle0_af2pred (protein)
chain: ALAEAQKQLAQARALVLGAEAAVEHAERSSPEEGRRALAAARDLIAQAKEKAKAAAKHPETKAEAEKLLKEAEKLEARAAAVEAAL
B8: d6r1_design_ppi_62_dldesign_0_cycle0_af2pred (protein)
chain: VEEARALAESAEQAAEAGSYLLAALNLERAVRLAEELARRGEGLEEVRRIAERVAEVAKRVAESPEVRERAEEILRRAKRIIEEI
B9: d6r1_design_ppi_82_dldesign_0_cycle1_af2pred (protein)
chain: AAATQQQLTQAVRDALLARVAAVAADPSQAELLRRVTRSAVLMMGALEGLEGARAFAERAIAAAAAVGPEAAAAVREGAREGLEEYAA
B10: d6r1_design_ppi_138_dldesign_0_cycle1_af2pred (protein)
chain: GKKKEEAEKLIKEAKEVKEKAEEAAKLAKELGNEEAAKAAQKAIEEAEKAIEAAKEGKLEEARLHLAKAKGYLLRAQGLIANKLAAA
B11: d6r1_design_ppi_197_dldesign_0_cycle0_af2pred (protein)
chain: AAELAALEAEFRDQLEVARQAARFSPASAAAFLAGVAASLRRRLPPALGAAFAARADAAAAAARLLGEDPAAGEALFAAVLA
B12: d6r1_design_ppi_198_dldesign_0_cycle1_af2pred (protein)
chain: GEAEKVEKAKEKAAEKINEALALASKGAIEGDVEKVKEAKEILKEAVKEAKAVSPEAAKYAEELAKKAEEIIEAMEKSAKAAA
B13: d6r1_design_ppi_203_dldesign_0_cycle1_af2pred (protein)
chain: AQEQVVKEAQQLLLAASQAISKALVRAAQGTLQQADIEAAQKLIEAAAKAAEKAPPEAKARLNKGVEGLKELLEGALQTAKLAK
B14: d6r1_design_ppi_222_dldesign_0_cycle1_af2pred (protein)
chain: SAEAAALKEEAEKLGKEALAAAEELKKVDPEKGERLKSQIKGLELQAISSYDLAAVNPAALATAKKAREQLEKLGREAKEAV
B15: d6r1_design_ppi_229_dldesign_0_cycle0_af2pred (protein)
chain: EEARELARRTAEEAEELIKKALPEEDRELAELAGDLVRAGAEAATTNPAQGRAAFRTAAGILRSAGAEEAAEEVERRMEEMLRRIA
B16: d6r1_design_ppi_232_dldesign_0_cycle0_af2pred (protein)
chain: AEEFAEEAKKELEEIEKMIKEGEARADGEQIAVEAIEKAGEALKKAKEFKKKDPKVGEEAAKEFLKAINEATKAANAKAAAA
B17: d6r1_design_ppi_239_dldesign_0_cycle1_af2pred (protein)
chain: DKAVLEEAEKVFKEALAVAEEIVAEGAKNPAYAAFAKAFAKQLKAQLAEAKKLTPEEALKAAKKLLDAAKQALKLVSE
B18: d6r1_design_ppi_243_dldesign_0_cycle1_af2pred (protein)
chain: AEAVARAARDARAQIELAEALLKQGLAAAKTDPAQALLAYNAALAAARSAVRIAARAPEVLEEARAALAAVEAAKAKVQAQAA
B19: d6r1_design_ppi_251_dldesign_0_cycle0_af2pred (protein)
chain: DAARALLLRTAENAAQMLRLLGVDEATAEAVLARLTAAAAAGPAAFAAAARAAAAELEAQPSLNARTAGAALRTAAATAEAEIAAL
B20: d6r1_design_ppi_270_dldesign_0_cycle1_af2pred (protein)
chain: EEEKREAAREITERAIEEIRAAAERAAAAGQPGAGVEAGMKIGAEAVRRVREKGTEELAEEAARRMNAALAEAIRAAMALAR
B21: d6r1_design_ppi_311_dldesign_0_cycle1_af2pred (protein)
chain: MTPEEVAARAAELLAWLRAQAALDPEMAALGAAGLELVLAHSPELAARAVRQLERARRMPPADALRVGALIAQAYAAQVERARA
B22: d6r1_design_ppi_373_dldesign_0_cycle1_af2pred (protein)
chain: EKEELIKKAKEALEKAKKAAKEAAADPELAKKAKKLAEEAKKAVEKAKKSGKEEAKKLAEKAKAAAAKAEAYALLAQGRAAA
B23: d6r1_design_ppi_377_dldesign_0_cycle0_af2pred (protein)
chain: EEERRRAEELRRRAEEAIERIRASTPEEAARIAGELVAWLGEEARAGTPELAEEARREMARVTREAARVLA
B24: d6r1_design_ppi_377_dldesign_0_cycle1_af2pred (protein)
chain: MEDEELAEKIRERAKEAIAQIRASSPEQAALLAGTLVAEFGEWARSGTPEVAAVAHEEMNRVTGEAAKVIA
B25: d6r1_design_ppi_381_dldesign_0_cycle1_af2pred (protein)
chain: DEARAIIVSSLSEAAALDPAVAPLAMRAAALSINPATAAAAMAEAIAAMRAAGATVPEVAALADRAEAAA
B26: d6r1_design_ppi_397_dldesign_0_cycle1_af2pred (protein)
chain: GEEEEEKKRKEEIKKAIKEAAEKAKEAGPAETRPEIEAAEKLALEDPKAGMNRLLAIGAREPATAPYLVEGAEKVSALLKS
B27: d6r1_design_ppi_398_dldesign_0_cycle0_af2pred (protein)
chain: STAASLATGARVIANLFERAIEAAADPATRAEAEGLARSAAEIGALIGPELAAIAEAGLAAIGDLAAMRAELERVRALAAAA
B28: d6r1_design_ppi_463_dldesign_0_cycle0_af2pred (protein)
chain: GLIEELLAEARAEVEAEIAARREEARRLAAEGEESEDTEEKRARAEELLAEAAEREAQADSIAAQAAFRRAAELTRQLAAAA
B29: d6r1_design_ppi_463_dldesign_0_cycle1_af2pred (protein)
chain: GPFEAAYAEALAEVEAEIAALKAEAEKVAAAGKKTGKTAEAAAKAEELKAKAAELEAQKESIAAQRAFRRLAAQTAAQAAAA
B30: d6r1_design_ppi_468_dldesign_0_cycle1_af2pred (protein)
chain: AQAALDAAIAAARAAAALAREAGDDTAAAFFESAALVLEGGPANMPLAIRLTEAGIRSARARLDPATAAKVAALGEAAIAAARAAAAA
B31: d6r1_design_ppi_478_dldesign_0_cycle1_af2pred (protein)
chain: AAARAAAQQLLMEVAEELIKLGAKEAARLALRAIGLLLSDPAQGVAAAKEAAKKAKEEAPENGEELAKKLEEAAKLAAA
B32: d6r1_design_ppi_484_dldesign_0_cycle1_af2pred (protein)
chain: GEEAERESKEALERVRELLRRLNELAAQRAAHPAELRATAAALVEAGKEALANPNASEEAKQLGAFGVTLGQTVLAALDAAAA
B33: d6r1_design_ppi_518_dldesign_0_cycle0_af2pred (protein)
chain: SAATLAQYNQLSGQASRLLMQAAQTGSVELAQQALQYAQQALQLAQQASANNAEGAKQLLEIAQATLAAVQ
B34: d6r1_design_ppi_575_dldesign_0_cycle0_af2pred (protein)
chain: SAEEEAAKEEAKAVLAQAEAILEQAKALAAQQPWAAGIAALARTAIRLAKESLEKGLELLPDAKALTEAAAGIVAAA
B35: d6r1_design_ppi_575_dldesign_0_cycle1_af2pred (protein)
chain: GAALAAQRAEAREVLARARAIEAQAQALAATQPAAAGIGSLARQAIELASRSLEEGLELLPSARALVEVAAGIVAAA
B36: d6r1_design_ppi_583_dldesign_0_cycle1_af2pred (protein)
chain: MNIEELTALAEEHEAKAKALAAAGAPAIEVVSAATLAVRYYNEAAKLLAKIDPAKAKEYTAKAEAIRAAAAAYIRAQLARSAAA
B37: d6r1_design_ppi_593_dldesign_0_cycle1_af2pred (protein)
chain: SKNVELAEKAQEVVKRAKEVGKLVPEKAEEIISTSNQALAYALNPHTVAKGEKLLEEATKLVEEAEKEAK
B38: d6r1_design_ppi_617_dldesign_0_cycle0_af2pred (protein)
chain: AAARAQALLNEALALLFEAAARSRDGAPILRAASLAAQGFLTGEAAPEALAYIEAVAKEHPEVRELILEAARLFAEAAAL

target: CD276, Q5ZPR3
Sequence (Q5ZPR3 whole entry): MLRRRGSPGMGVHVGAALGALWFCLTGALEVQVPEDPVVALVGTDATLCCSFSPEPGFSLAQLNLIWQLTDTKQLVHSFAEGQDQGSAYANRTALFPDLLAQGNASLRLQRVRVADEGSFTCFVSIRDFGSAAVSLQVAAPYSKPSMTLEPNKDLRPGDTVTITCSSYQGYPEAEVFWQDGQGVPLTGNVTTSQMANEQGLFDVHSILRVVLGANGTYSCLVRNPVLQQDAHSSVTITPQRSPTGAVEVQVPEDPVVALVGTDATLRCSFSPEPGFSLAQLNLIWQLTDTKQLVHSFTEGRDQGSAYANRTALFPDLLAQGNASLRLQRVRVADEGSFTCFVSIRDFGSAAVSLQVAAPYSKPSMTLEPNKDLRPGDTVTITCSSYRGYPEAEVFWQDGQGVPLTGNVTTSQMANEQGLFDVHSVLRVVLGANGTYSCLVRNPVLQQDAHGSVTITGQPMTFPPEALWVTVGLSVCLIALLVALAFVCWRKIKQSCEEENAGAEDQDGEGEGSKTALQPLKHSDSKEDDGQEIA

Binder	binding in a display sort
B1	not found
B2	not found
B3	not found
B4	not found
B5	not found
B6	not found
B7	not found
B8	not found
B9	not found
B10	not found
B11	not found
B12	not found
B13	not found
B14	not found
B15	not found
B16	not found
B17	not found
B18	not found
B19	not found

Binder	binding in a display sort
B20	not found
B21	not found
B22	not found
B23	not found
B24	not found
B25	not found
B26	not found
B27	not found
B28	not found
B29	not found
B30	not found
B31	not found
B32	not found
B33	not found
B34	not found
B35	not found
B36	not found
B37	not found
B38	not found

Source: PMC13494018
